Rows were chosen to be rich in hits. Some 21% of all compounds tested hit in one or more screens of this group.
Shiga toxin inh: inhibitors of Shiga toxin in Vero cells; Vero cells, Shiga toxin protein synthesis inhibition reporter; inhibition, % at 38.7 µM; hit rate 9.2% among 290,000; AID 2315; in the data active = inhibition mostly above about 28%, no sharp cut-off; inactive = mostly below about 43%; also: 0% is about no effect
CHX counter: counter-screen for Shiga toxin inhibitors: cycloheximide protein synthesis inhibition; cell reporter, cycloheximide protein synthesis inhibition counterscreen; max response, %; hit rate 12% among 300,000; AID 2314; in the data active = max response mostly above about 13%, no sharp cut-off; inactive = mostly below about 14%; also: read at 38.3 µM for the half of the compounds with a filed dose; 0% is about no effect
Pf growth 48h: inhibits P. falciparum growth in the first generation, 48 h | AID 504832 | hit rate 5.9% among 310,000 | P. falciparum luciferase growth in erythrocytes, 48 h | Potency, µM (doses to about 28.7 µM), for inactives: at the highest dose activity change, negative = inhibition, hits mostly inhibitors; also: potency is read from the fitted curve at half-maximal effect; % is scaled to controls: 0 for no effect and ±100 for the full control effect
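Firefly luciferase activity from engineered P. falciparum reports growth; inhibitors lower the luminescent signal. Cultures contained 2% hematocrit erythrocytes at 0.1% final parasitemia.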
Pf growth 96h: P. falciparum growth inhibition at 96 hours; P. falciparum luciferase reporter growth, 96 h; Potency, µM (titrated, usually from 28.7 µM), without a hit: at the top dose activity change, negative = inhibition, most hits filed as inhibitors; hit rate 6.9% among 320,000; also: potency is read from the fitted curve at half-maximal effect; % is scaled to controls: 0 for no effect and ±100 for the full control effect
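Readout is luminescence from an integrated firefly luciferase in P. falciparum. Red cells, 2% hematocrit and 0.05% parasitemia final, were cultured with compound through two parasite generations (96 hours) at 37 C, 5% CO2.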
Starred values were filed as active, the others as inactive; ? = inconclusive; . = not tested or not shown; [ ] = remark or other dose. Unless noted, calls follow the shape of the dose curve; as a rule, active = well fitted inhibition curve with a large enough effect; inconclusive = small, poorly fitted or top-dose-only effect, or another doubt; inactive = no such curve, though single readings can be large or run the other way.

SMILES	Shiga toxin inh	CHX counter	Pf growth 48h	Pf growth 96h
CNC(=S)N/N=C/c1ccc(-c2ccc(C(=O)O)cc2)o1	56*	23*	1%	264%
O=C(COC(=O)c1ccccc1Br)NCCN1C(=O)CSC1=O	109*	20*	81%	53%
Cc1ccc2c(CN(C)Cc3ccccc3)cc(=O)oc2c1C	46*	44*	-7%	46%
CSc1ncccc1C(=O)NC(C)C1CC2CCC1C2 (stereo not given)	-12	-1	-11%	1%
CCCCN(C(=O)c1ccc(N2CCCC2=O)cc1)c1c(N)n(CCC)c(=O)[nH]c1=O	.	.	-17%	-16%
O=C(CSc1nnc(CNC(=O)c2ccccc2)o1)c1ccc(Cl)cc1	14	-1	18%	38%
O=S(=O)(NC1CCCCC1)c1ccc(N2CCOCC2)nc1	-15	7	?	22%
CCC(CC)C(=O)Nc1cccc(C(=O)c2ccccc2)c1	-11	-3	.	?
Cc1cc(NC(=O)C2CCCCC2)n(-c2nc3ccccc3[nH]2)n1	-8	1	9.3µM*	.
Cc1occc1-c1nnc(SCC(=O)N2CCN(c3ccccc3F)CC2)n1C	-12	-5	-14%	3.7µM*
CCOC(=O)c1oc2cccc(OCC(O)CNC(C)C)c2c1C (stereo not given)	11	5	9.3µM*	1.3µM*
COc1ccc2nc(/C(C#N)=C\c3ccc(C(=O)O)cc3)[nH]c2c1	-5	-1	27%	12%
Cc1ccc(O)c(C(=O)c2cc(C(=O)NCCc3ccccc3)c(=O)n(CCc3ccccc3)c2)c1	-6	-2	1.9µM*	1.5µM*
O=C(O)COc1ccccc1/C=N/NC(=O)c1ccc(F)cc1	3	3	23%	16%
Cc1cc(C(=O)NCc2cccs2)nn1C	-3	2	25%	4%
O=C(CNC(=O)c1ccc2c(c1)S(=O)(=O)N=C1CCCCCN12)Nc1ccc(F)c(F)c1	.	.	10µM*	?
CSCCC(=O)N1CCCC(N2CCN(c3cccc(C(F)(F)F)c3)CC2)C1 (stereo not given)	-2	-3	-9%	-11%
CCOC(=O)Cc1csc(NC(=O)CSc2nc(=O)[nH]c3c2CCC3)n1	.	.	9%	1%
CC(=O)Nc1ccc(S(=O)(=O)N2CCN(Cc3cccc([N+](=O)[O-])c3)CC2)cc1	-15	-7	-5%	1.7µM*
O=C(NC1CCCCC1)C(c1ccc(O)cc1)N(C(=O)c1cnccn1)c1cccc(F)c1 (stereo not given)	4	-4	-2%	18%
Cc1ccc(O)c(Cn2nnc3ccccc32)c1	.	.	10µM*	?
Cc1cc(C)c(NC(=O)CCCn2c(=O)oc3ccccc32)c(C)c1	.	.	-13%	-14%
COC(=O)C1CCN(C(=O)c2cc(S(=O)(=O)N3CCCCC3)ccc2Cl)CC1	.	.	-18%	?
O=C(COc1ccc(Cl)cc1Cl)NC(=S)Nc1ccccc1C(=O)O	35*	23*	34%	76%
Cc1ccc(-c2cn3c(n2)CCCC3)cc1	49	20	17%	32%[5.75 µM]
SMILES	Shiga toxin inh	CHX counter	Pf growth 48h	Pf growth 96h
COC(=O)c1ccc(N2CCN(C)CC2)c(NC(=O)COc2cccc(C)c2)c1	23	2	?	249%
Cc1ccc(SCc2ccc(C(=O)N3CCCC3)cc2)cc1	96*	39*	98%	1%
O=[N+]([O-])c1cc(Cl)ccc1NCCNS(=O)(=O)c1ccccc1	36*	19*	27%	?
COc1ccc(C(CNC(=O)c2c(C)nn(Cc3ccc(C)cc3)c2Cl)N2CCOCC2)cc1 (stereo not given)	.	.	10µM*	?
CCc1nc(Nc2cccc(O)c2)c2oc3ccccc3c2n1	39	15	?	?
CCOC(=O)N/N=C(\CCC(=O)O)c1cccs1	35*	17*	4%	24%
Cc1c(C)n(CC(O)CN2CCCCCC2)c2ccccc12 (stereo not given)	-3	0	?	185%
COc1cc2ncnc(NCc3cccc(F)c3F)c2cc1OC	-1	-5	.	?
CCOC(=O)c1c(C)[nH]c(C)c1C(=O)CSc1nc2ccccc2c(=O)n1-c1ccc(F)cc1	18	-3	?	?
O=C(CN(C(=O)Cn1nnc(-c2ccc(F)cc2)n1)c1ccc(F)cc1)NC1CCCC1	-7	2	?	?
CC(C)C(=O)Nc1ccc(C(=O)NNC(=S)NC(=O)c2ccco2)cc1	-5	1	?	?
Cc1ccc2c(CC(=O)Nc3sccc3C(N)=O)coc2c1	81*	41*	142%	11%
O=C(N/N=C/c1cccnc1)c1ccccc1	59*	25*	31%	?
O=C(NC1CCCC1)C(c1ccccn1)N(C(=O)c1csnn1)c1ccccc1Br (stereo not given)	.	.	6%	2.1µM*
S=c1[nH]cc(-c2ccc(Cl)cc2)n1Cc1ccccc1	13	14*	-18%	-30%
FC(F)(F)c1ccccc1/C=N/N1CCN(Cc2ccccc2)CC1	109*	36*	82%	21%
O=C(Nc1ccncc1)Nc1ccccn1	60	-4	-10%	8.3µM*
COc1ccc(NC(=O)CSc2cccc3cccnc23)c(OC)c1	-12	-3	34%	-15%
O=C(NCCc1ccccc1C(F)(F)F)C1CCC(=O)N(CCCN2CCCC2=O)C1 (stereo not given)	14	2	-18%	9.3µM*
COc1cc2c(-c3ccc4cc[nH]c4c3)c(-c3ccc(C#N)cc3)oc(=O)c2cc1OC	.	.	9.3µM*	?
COc1cccc(-c2noc(CCCC(=O)NC3CCCC3)n2)c1	4	15*	-6%	2.3µM*
CC(OC(=O)c1cccc(S(=O)(=O)N2CCCC2)c1)C(=O)NC1CCCCC1C (stereo not given)	.	.	?	-4%
CCOC(=O)c1ccccc1NC(=O)C1CC(=O)N(C2CCCCC2)C1 (stereo not given)	78*	58*	17%	?
CC(=O)c1ccc(N2CCN(CC(=O)N(C3CC3)C3CCS(=O)(=O)C3)CC2)c(F)c1 (stereo not given)	.	.	-5%	-21%
O=c1[nH]cnc2scc(-c3ccc(-c4ccccc4)cc3)c12	47	29*	.	163%
SMILES	Shiga toxin inh	CHX counter	Pf growth 48h	Pf growth 96h
CN1CCN(NC(=O)c2ccc(COc3ccccc3Br)o2)CC1	22	19	8%[5.75 µM]	0%
Cc1cc(C)nc(Nc2cccc(Cl)c2)n1	34	15*	33%	15%
COc1ccc(C(C)C)cc1S(=O)(=O)NC1CCCC1	-3	0	?	17%
O=C(NCCc1ccccc1)c1noc2c1CCc1ccccc1-2	39*	19*	25%	-1%
COc1ccc(C2C(C(=O)c3ccccc3)=C(C)Nc3nc4ccccc4n32)c(OC)c1 (stereo not given)	43*	31*	?	?
CC(=O)C1CCCN(C(=O)c2ccc3oc(CCc4ccccc4)nc3c2)C1 (stereo not given)	89*	36*	72%	3%
COc1ccc(Br)cc1C(=O)Nc1ccc(N2CCCC2)cc1	-8	-3	-15%	?

From PubChem
